From PubChem BioAssay
RXFP1 ag = qHTS Assay for Agonists of the Relaxin Receptor RXFP1; Relaxin receptor 1 (Homo sapiens), Q9HBX9; HEK293T-RXFP1 cAMP TR-FRET, 30 min; response scale: percent of porcine relaxin response, buffer zero; Potency, µM (doses to about 57.5 µM), for the others: at the highest dose activation, usual class: activators; 0.3% of 370,000 active; further: potency means the concentration at half of the fitted maximal effect; on the % scale 0 is the no-effect control and ±100 the full control effect; nearly all actives have a fitted effect of over 60% in size
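HEK293 cells stably expressing RXFP1, treated 30 min at 37C with compounds plus PDE4 inhibitor Ro 20174; cAMP measured by HTRF TR-FRET. Normalized to buffer and 29 nM porcine relaxin; EC50 by Hill fit.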
IL2 activator = qHTS of IL-2 Activators | IL-2 activation reporter assay, cell-based qHTS; stimulated with anti-CD3/CD4/CD28 beads; in transgenic mouse T cells | activation, % (series mostly up to about 46 µM) | 0.065% of 360,000 active; in the data active means activation above about 50%; inconclusive means mostly about 30% to 49%; further: 0% is about no effect
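Readout: EGFP and DsRed signals by fluorescent plate cytometry. Unstimulated transgenic mouse T cells received compound 60 min before antibody-bead stimulation, then incubated 18 h at 37 degrees C.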
RXFP1 antag = qHTS Assay for Antagonists of the Relaxin Receptor RXFP1. HEK293-RXFP1, relaxin-stimulated cAMP HTRF, 30 min; stronger effect = lower value. 0.59% of 350,000 active. activity change, negative = inhibition, % at 57.5 µM. Relaxin receptor 1 (Homo sapiens), Q9HBX9;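 active means activity change of -60% or lower, but not beyond a set lower limit; inconclusive means change between -60% and -40%, or beyond the set limit; inactive means change above -40%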; further: on the % scale 0 is the no-effect control and ±100 the full control effect
NPSR antag = qHTS Assay for Antagonists of the Neuropeptide S Receptor: cAMP Signal Transduction; Q6W5P4; CHO-NPSR cells, cAMP TR-FRET, antagonist mode; Potency, µM (doses to about 38.3 µM), for inactives: at the highest dose activity change, negative = inhibition, most hits filed as inhibitors; 1% of 220,000 active; AID 1461, 2008; further: potency means the concentration at half of the fitted maximal effect; on the % scale 0 is the no-effect control and ±100 the full control effect; nearly all actives have a fitted effect of over 50% in size
Target sequence (Q6W5P4 whole entry, looked up): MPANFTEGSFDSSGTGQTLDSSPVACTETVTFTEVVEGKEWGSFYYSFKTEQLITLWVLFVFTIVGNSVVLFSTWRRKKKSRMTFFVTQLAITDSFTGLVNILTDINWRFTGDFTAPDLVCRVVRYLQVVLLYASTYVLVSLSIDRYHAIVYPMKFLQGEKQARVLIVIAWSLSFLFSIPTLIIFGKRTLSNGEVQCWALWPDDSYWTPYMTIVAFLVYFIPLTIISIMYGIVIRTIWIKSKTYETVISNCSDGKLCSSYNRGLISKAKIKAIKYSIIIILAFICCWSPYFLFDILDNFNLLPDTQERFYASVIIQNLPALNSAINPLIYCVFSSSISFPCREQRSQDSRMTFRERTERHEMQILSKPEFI
Giardia killer = Small Molecules that selectively kill Giardia lamblia: qHTS. 0.15% of 340,000 active. activity change, % at 7.66 µM, hits read low. Giardia lamblia trophozoite viability; in the data active means activity change below about -80%; inconclusive means between about -30% and that limit;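 further: parasites exposed to compound for two days anaerobically before the ATP read; on the % scale 0 is the no-effect control and ±100 the full control effect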
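Anaerobic 48 hrs incubation at 37 deg C of 100 trophozoites/well with test compounds; ATPLite 1-Step luminescence, 15-30 min RT, reports cellular ATP as viability.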
BRCA1 expr up = qHTS Assay to Identify Small Molecule Activators of BRCA1 Expression | Potency, µM (highest dose often 46.1 µM), without a hit: top-dose activation, most hits filed as activators | MCF7-BRCA1-FFLuc reporter, luminescence, 48 h; response scale: scaled: vehicle 0%, 10 µM genistein 100% | 1.1% of 380,000 active; further: potency means the concentration at half of the fitted maximal effect; nearly all actives have a fitted effect of over 80% in size
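Cells: MCF7-BRCA1-FFLuc, 2000/well. Exposure: 48 h, 37 °C, 5% CO2. Read: luminescence, 15 min post-substrate. Controls: genistein 10 microM (maximal activation), DMSO (neutral).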
The depositor's hits bear a star; u = inconclusive; x = not tested or not shown; [ ] = another dose, or the depositor's remark. Rows were chosen to be rich in hits. Some 1.9% of all compounds tested hit in one or more screens of this group. Unless noted, the call rests on the fitted dose curve; in most records, active means well fitted curve in the direction sought with a large enough effect; inconclusive means small, poorly fitted or top-dose-only effect, or another doubt; inactive means no such curve, though single readings can be large; an effect the other way counts as inactive or inconclusive.

SMILES	RXFP1 ag	IL2 activator	RXFP1 antag	NPSR antag	Giardia killer	BRCA1 expr up
CCCN1CCC(=O)N(C(CSc2ccc(Br)cc2)c2ccccc2)CC1 (stereo not given)	x	x	x	x	-11	x
O=c1[nH]c2c(-c3nc(-c4ccc(Cl)cc4)cs3)c(O)cn2c2ccccc12	x	x	x	x	x	-9%
C[C@@]12C(=O)OC(=O)[C@]1(C)C1CCC2O1	2%	-1	-15	x	-94*	-72%
Cc1cccc(N(C)C(=S)Oc2ccc3c(c2)CCC3)c1	x	x	-63*	x	x	x
O=C(Cn1c(=O)n(-c2ccccc2)c(=O)c2ccc(C(=O)NCc3ccc4c(c3)OCO4)cc21)Nc1ccc(F)cc1	15%	x	x	x	x	15%
COc1ccc(-n2c(C)cc(C(=O)COc3ccc(C)nc3[N+](=O)[O-])c2C)cc1	1%	-4	-2	-13%	-81*	-61%
CCOc1ccc(-n2cc(-c3ccc(OC)c(OC)c3)[nH]c2=S)cc1	4%	-1	-76*	3%	16	19%
CC(=O)c1cnc2c(-c3cccc(Br)c3)cnn2c1C	9%	0	-12	12%	0	8.9µM*
Cc1cc(C)c(Cn2c3ccccc3c3cnn(CC(=O)NCCN4CCOCC4)c(=O)c32)c(C)c1	0%	-1	-64*	x	-4	-11%
Cc1ccc2sc(N(CCCN(C)C)C(=O)c3ccc(Br)s3)nc2c1C	7%	-3	-77*	u	12	-33%
Cc1cc(CNC(=O)c2ccc3nc(Cc4ccccc4F)oc3c2)nn1C	-2%	0	0	x	-18	8.9µM*
COc1ccc(C2=NCCn3c2c2ccc(C(F)(F)F)cc2[n+]3[O-])cc1	0%	0	x	x	-99*	0%
COc1ccc2cc3c(N)c(C(=O)N4CCCC4)sc3nc2c1	2%	0	-8	-19%[46.1 µM]	10	u
O=[N+]([O-])c1ccccc1OCc1nc(-c2cccs2)no1	0%	2	-5	4%	2	2.8µM*
CC(=O)NCCCN(Cc1ccc(Cl)c(Cl)c1)c1ccc(Br)cn1	x	x	x	x	-6	-28%
CN(C)c1ccc(/C=C/c2sc3ccccc3[n+]2CCCCI)cc1	x	x	x	x	x	-44%
CCOc1cccc(C2C=C(c3ccc4c(c3)OCO4)NC(c3cccc(Br)c3)N2)c1O (stereo not given)	x	x	x	x	-5	-17%
CCCCn1c(=O)[nH]c(=O)c2c1nc(CN1C(=O)c3ccccc3S1(=O)=O)n2CCC	3%	-1	-2	-20%[46.1 µM]	-28	-27%
Cc1ccccc1NC1=C/C(=N\S(=O)(=O)c2cccs2)c2ccccc2C1=O	2%	-6	-3	3.2µM*	-23	-123%
COc1cccc(/C=N/NC(=O)c2cccc(N3CCCC3=O)c2)c1	-1%	0	-5	x	14	8.9µM*
CC(=O)c1nnn(-c2nc(C#N)nc(N3CCOCC3)n2)c1C	x	x	x	x	-10	11%
Cc1occc1C(=O)NNC(=O)c1ccccc1C(=O)O	2%	0	-12	13%	-2	10µM*
O=C(Nc1cccc(Cl)c1)c1cnc[nH]1	0%	1	-3	x	5	7.9µM*
Cc1ccc(C(=O)N2CCc3ccccc32)cc1	-1%	3	-31	-6%[46.1 µM]	-13	11µM*
CN(C)c1ccc(/C=C2\C=Cc3cc(N)ccc32)cc1	x	x	x	x	x	22%
SMILES	RXFP1 ag	IL2 activator	RXFP1 antag	NPSR antag	Giardia killer	BRCA1 expr up
CCN(CC)c1ccc2cc(-c3nnc(-c4ccccc4)o3)c(=O)oc2c1	0%	12	-7	-14%[46.1 µM]	-4	1.4µM*
CCn1c(/C=C/c2ccccc2)nc2ccccc21	0%	-2	-7	-19%[46.1 µM]	u	-4%
CC(C)c1ccc(C2CC(=O)c3cnc(NC(=O)c4ccco4)nc3C2)cc1 (stereo not given)	0%	-3	-13	x	-14	10µM*
Cc1ccc(N=N/C(=C\O)C(=O)c2ccncc2)cc1	0%	-1	-25	10µM*	-16	-42%
Cn1c(C(=O)NCc2cccc(F)c2)cc2cc(S(=O)(=O)N3CCCCC3)ccc21	6%	x	-11	x	x	x
O=C(NN=Cc1ccc2c(c1)OCO2)NN=Cc1ccc2c(c1)OCO2	x	0	u	x	0	70%
Cc1c(C)c2c(c(C)c1OC(=O)CCC(=O)OCCO)CC[C@](C)(CCC[C@H](C)CCC[C@H](C)CCCC(C)C)O2	x	x	-19	x	x	x
CC(C)N1C(=O)/C(=C\c2nc3ccccc3c(=O)n2-c2ccccc2)c2ccccc21	5%	0	-18	-41%	-3	-94%
CN1CC2(Cc3cc([N+](=O)[O-])ccc31)C(=O)OC(C)(C)OC2=O	x	x	x	x	-9	22%
Cc1ccccc1S(=O)(=O)N1CCN(c2nc(-c3cccs3)nc3ccccc23)CC1	x	x	x	x	6	4%
COc1cc2nc(N3CCN(C(=O)OCc4ccccc4)C(C(=O)NC(C)(C)C)C3)nc(N)c2cc1OC (stereo not given)	x	x	x	13µM*	x	x
CCCCCc1cc(=O)oc2c(C(CCN3CCCC(C)C3)c3cc(OC)c(OC)c(OC)c3)c(OC)cc(OC)c12 (stereo not given)	2%	-1	x	6.3µM*	13	-29%
NC(=S)c1cc2ccc(O)cc2oc1=O	13µM*	1	x	5µM*	-13	-6%
COC(=O)CN1C(=O)CSc2ccc(S(=O)(=O)Nc3ccc(C)c(Cl)c3)cc21	-1%	x	0	x	x	x
COc1cccc(CC(=O)N2CCC(n3nccc3NC(=O)C3CC3)CC2)c1	2%	-1	-16	x	-6	-18%
COc1cc2c(cc1OC)C(c1cc(-c3cc(Cl)ccc3Cl)oc1C)=NCC2	x	x	x	x	x	-24%
CCOc1cc2[nH]c(=S)n(CC3CCCO3)c(=O)c2cc1OCC (stereo not given)	5%	1	9	-8%[46.1 µM]	18	-19%
CCOc1ccc(/C=C/c2ccnc3ccccc23)cc1OCC	x	x	x	x	x	-20%
CCN1CCc2c(sc(-n3cccc3)c2C(C)NC(=O)Nc2cc(Cl)c(OC)cc2OC)C1 (stereo not given)	1%	x	7	x	x	x
CCc1nnc(NC(=O)Nc2ccccc2OC)s1	-1%	-3	-8	-21%[46.1 µM]	-3	6.3µM*
CN(C)c1ccc(C(=C2C=CC(=[N+](C)C)C=C2)c2c(O)c(S(=O)(=O)[O-])cc3cc(S(=O)(=O)O)ccc23)cc1	x	x	x	x	x	-52%
Cc1[nH]c2ccccc2c1SCCNC(=O)c1ccc(Br)o1	-2%	-1	-82*	-18%[46.1 µM]	7	-50%
COc1ccc(CN(C)CC(O)COc2ccc(C(=O)c3ccccc3)cc2)c(OC)c1OC (stereo not given)	2%	0	-20	x	46	-62%
COc1cccc(NC(=O)CCc2nnc3n(CC(C)C)c(=O)c4ccccc4n23)c1	13%	x	-4	x	x	x
CCn1c(=O)c2sccc2n2c(CCCC(=O)NCc3cccnc3)nnc12	18µM*	0	-7	x	16	14%
Cc1ccc(C)c(N2CCN(C(=O)CCS(=O)(=O)c3cc(Br)cc4c3N(C(=O)C3CC3)CC4)CC2)c1	-1%	x	-16	x	x	x
O=C1/C(=C/c2cccs2)SC(=S)N1N1CCOCC1	0%	-1	-96*	3%[7.67 µM]	-14	1%
